# Laboratory results taken from the supplement of paper PMC10338343.
# ± gives the standard deviation.
# Tested on: MILI (PIWIL2) piRISC loaded with piRNA #1 (26 nt)
# Assay: pre-steady-state target cleavage rate (min^-1); guide: piRNA #1 5'p-UGAGGUAGUAGGUUGUAUAGUAUCCA; MIWI and MILI are mouse PIWI proteins and EfPiwi is from a freshwater sponge; tags in brackets are library labels; higher = faster piRNA-guided slicing of the target
# Conditions: auxiliary factor: 500 nM mouse GTSF1
# Outline: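 Active affinity-purified piRISC carrying one synthetic guide (1 nM) was mixed with a transcribed, DNA-blocked target RNA library […] in HEPES–potassium acetate buffer at 33 °C for 0–8 or 0–960 min, with or without 500 nM GTSF1 partner protein. Uncleaved targets were then sequenced and normalised to depth and to weakly complementary targets. Three trials were pooled, and k3 was capped at 0.0001 min^-1. A burst-and-steady-state fit was applied to obtain the pre-steady-state cleavage rate.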
# 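Also: 1 nM active piRISC with 0.1 nM target library at 33 °C single turnover.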
row,Sequence,pre-steady-state target cleavage rate
1,GGAGACCUAUGAUUACAAGCUACUAGCUCA,0.00635 ± 0.0034
2,GGAGACCUAACUUAUACAACCUACUACCUCA,0.0771 ± 0.019
3,GGAGACCUAACAAUACAACCUACUUCCUCA,0.0651 ± 0.019
4,GGAGACGAUUCUAUACAACGUACUACCUCA,0.0237 ± 0.0031
5,GGAGACGAUACUAUACAACCAACUUCCUCA,0.00374 ± 0.0027
6,GGAGUGGAUACUUUAGAACCUACUACCUCA,0.116 ± 0.0096
7,GGAGACCUAACUAUACAACCUAACUACCUCA,0.00748 ± 0.0037
8,GGAGACCUAACUAUACAACCUACUAACCUCA,0.187 ± 0.028
9,GGAGACCUUACUUAACAACCUACUACCUCA,0.101 ± 0.016
10,GGAGACCUAUCUAUACAACCUACUUCCUCA,0.0646 ± 0.012
11,GGAGACCUAUGAUAUCUACCUACUACGUCA,< 0.0001
12,GGAGACCUAUGAUUACUACCUACUACCUCA,0.00306 ± 0.0021
13,GGAGAGGAUACUAAACAACCUUCUACCUCA,0.0108 ± 0.0026
14,GGAGACCUAUGAUUACAAGCUACUACCUGA,0.0183 ± 0.0056
15,GGAGACCUAUGAAAACAACCUACUAGCUCA,0.00432 ± 0.0025
16,GGAGACCUAUGUAAACUACCUACUACCUCA,0.00288 ± 0.0026
17,GGAGACCAUACUAUACAACCUUCAACCUCA,0.0066 ± 0.0029
18,GGAGACCUAUCAAUACAACCUACAACCUCA,0.0677 ± 0.015
19,GGAGACCUAAGUAUACAACCUACUACCUGA,0.0424 ± 0.0093
20,GGAGACCUAUCUAUCAACCUACUACCUCA,0.0205 ± 0.0047

row,Sequence,pre-steady-state target cleavage rate
1,GGAGACCUAUGUAAACAUCCUACUACCUCA,0.0128 ± 0.0025
2,GGAGACCUAACUAUACUACCUACUACCACA,0.0974 ± 0.017
3,GGAGACCUUACUAAACAACCUACUACGUCA,0.0571 ± 0.01
4,GGAGACCUAUGUAUACUACGUACUACCUCA,0.00798 ± 0.0023
5,GGAGACCUAUCUUUACAACCUACUUCCUCA,0.0374 ± 0.0094
6,GGAGACCUAUGUAUACAACCUACUACCUAA,0.0593 ± 0.0072
7,GGAGACCUAUCUAUACAACCUACUACGCUCA,0.229 ± 0.023
8,GGAGACCUAUGAUUACAACCUAUUACCUCA,0.00348 ± 0.0024
9,GGAGACCUAACUAGACAACCUACUACCUCA,0.0997 ± 0.02
10,GGAGUGGAUACUUUACAACCUACUACCUGA,0.0844 ± 0.011
11,GGAGACCUAUGUAUACAACCUACUAGCACA,0.00507 ± 0.0028
12,GGAGACCUUACUAUACAACCUACCACCUCA,0.118 ± 0.015
13,GGAGUGGAUACUAUUACAACCUACUACCUCA,0.155 ± 0.0095
14,GGAGUGGAUACUAUACAACCUACUACAUCA,0.0416 ± 0.0072
15,GGAGACCUAUCUAUUCAACCUACUACCUCA,0.108 ± 0.015
16,GGAGACCUAACUAUAGAACGUACUACCUCA,0.00603 ± 0.0028
17,GGAGACCUAUGAUUACAACCUACUAUCUCA,0.00332 ± 0.0022
18,GGAGACCUAUGAUAUGUUGCUACUACCUAA,< 0.0001
19,GGAGACCUAUGUAUACAACCUACUACCUGCA,0.0635 ± 0.011
